Sampled rows, rich in hits. Any-hit rate of the full collection: about 19%.
TDP1 cell noCPT – qHTS for Inhibitors of human tyrosyl-DNA phosphodiesterase 1 (TDP1): qHTS in cells in absence of CPT; AID 686978, 2013; Potency, µM (series often up to 46.2 µM), inactives show at the top dose activity change, negative = growth inhibition, actives largely listed as inhibitors; 420,000 tested, 15% active; DT40 Tdp1-/- hTDP1 cells, no CPT, ATP luminescence, 48 h; also: potency is read from the fitted curve at half-maximal effect; nearly all actives have a fitted effect of over 55% in size
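Seeded 400 DT40-hTDP1 cells/well (vehicle DMSO, no 20 nM CPT); pinned compounds; ≥48 hr at 37 °C; CellTiter-Glo luminescence as viability measure.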
HT1080-NT tox – kills 2HG-producing HT-1080-NT fibrosarcoma cells; HT-1080-NT fibrosarcoma viability, CellTiter-Glo ATP luminescence, 48 h; Potency, µM (highest dose often 46.1 µM), for inactives: at the highest dose activity, negative = less viability, most hits filed as cytotoxic; 360,000 tested, 1.6% active;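 also: NT is the 2HG producing partner of a matched IDH1 knockdown line; potency is read from the fitted curve at half-maximal effect; 0% = DMSO-treated cells and -100% = media-only wells without cells; nearly all actives have a fitted effect of over 55% in size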
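Toxicity toward the 2HG-producing NT line was scored as %Activity, normalised to DMSO and no-cell wells, from CellTiter-Glo luminescence after 48 hours' treatment.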
IL1B secr inh – inhibitors of inflammasome signaling (IL-1 beta secretion) | AID 743279 | activity change, % at 57.5 µM | THP-1 LPS/ATP IL-1B secretion, AlphaLISA, 16 h; active compounds read low | 360,000 tested, 4.7% active; in the data active = activity change below about -50%; inconclusive = mostly about -30% to -49%
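THP-1 cells pretreated 1 hr with compounds (up to 57.5 uM final), then stimulated with LPS (250 ng/mL final) plus ATP (1.25 mM final); secreted IL-1B measured by AlphaLISA after 16 hr, decreased signal indicating inhibition.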
DT40 TDP1 CPT – DT40-hTDP1 cell growth loss with CPT; chicken DT40 Tdp1-/-;hTDP1 cells + 20 nM CPT, ATP luminescence, 48 h; Potency, µM (series often up to 46.2 µM), without a hit: at the top dose activity change, negative = growth inhibition, most hits filed as inhibitors; 420,000 tested, 12% active; also: potency is read from the fitted curve at half-maximal effect; nearly all actives have a fitted effect of over 55% in size
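Chicken DT40 Tdp1-/- cells stably complemented with human TDP1 were seeded at 400 cells/well in medium containing 20 nM camptothecin, exposed to pin-transferred compounds, and grown at 37 °C for at least 48 hr. Viability was read as ATP luminescence.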
HT1080 IDH1KD tx – kills HT-1080 cells with IDH1 knockdown; HT-1080 IDH1 knockdown viability, ATP luminescence, 48 h; Potency, µM (highest dose often 46.1 µM), without a hit: at the top dose activity, negative = toxicity, hits mostly cytotoxic; 360,000 tested, 2% active; AID 686971;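 also: potency is read from the fitted curve at half-maximal effect; 0% = DMSO wells and -100% = cell-free medium wells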
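Using the IDH1-knockdown HT-1080 line run in the same batch and compound series as the NT line, viability after 48 h at 37 °C was determined by CellTiter-Glo luminescence and expressed as % activity.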
* = called active by the depositor; [ ] = dose if it differs, or a comment. Unless noted, calls follow the shape of the dose curve; as a rule, active = well fitted curve in the direction sought with a large enough effect; inconclusive = small, poorly fitted or top-dose-only effect, or another doubt; inactive = no such curve, though single readings can be large; an effect the other way counts as inactive or inconclusive. Unless noted, % is scaled to controls: 0 for no effect and ±100 for the full control effect.

What do the screens show for `CCc1ccc(CNC(=O)c2ccc(CSc3nc4ccncc4n3Cc3ccccc3)cc2)cc1`?
TDP1 cell noCPT: 23µM*; DT40 TDP1 CPT: 16µM*

How did COc1ccc2[nH]c(=O)c(CN(c3ccccc3)S(=O)(=O)c3ccccc3)cc2c1 do in these assays?
TDP1 cell noCPT: 21µM*; HT1080-NT tox: 1%; IL1B secr inh: 5; DT40 TDP1 CPT: inconclusive; HT1080 IDH1KD tx: 13%

What do the screens show for `CCCOc1ccc([N+](=O)[O-])c(N)c1`?
TDP1 cell noCPT: -3%; HT1080-NT tox: 5%; IL1B secr inh: 12; DT40 TDP1 CPT: 12%; HT1080 IDH1KD tx: 0%

What do the screens show for `COc1ccc(-c2ccc(C(=O)Nc3cccc(NS(C)(=O)=O)c3)c3occc23)c(C)c1`?
TDP1 cell noCPT: inconclusive; HT1080-NT tox: inconclusive; IL1B secr inh: -10; DT40 TDP1 CPT: 16µM*; HT1080 IDH1KD tx: inconclusive

Results for Cc1cccn2c(=O)c3cc(C(=O)NCCN4CCOCC4)c(=N)n(CCc4ccccc4)c3nc12 ?
TDP1 cell noCPT: 23µM*; HT1080-NT tox: -11%; IL1B secr inh: -63*; DT40 TDP1 CPT: inconclusive; HT1080 IDH1KD tx: 1%

How did CCN(CC)C(=O)[C@H]1CC(CC(=O)NCC23CC4CC(CC(C4)C2)C3)C(=O)N2CCc3c([nH]c4ccc(OC)cc34)[C@]12C (stereo partly drawn) do in these assays?
TDP1 cell noCPT: 13µM*; HT1080-NT tox: -30%; IL1B secr inh: -55*; DT40 TDP1 CPT: 21µM*; HT1080 IDH1KD tx: -29%

How did COc1cc(C(=O)OCCc2cc3ccccc3c(=O)o2)cc(OC)c1OC do in these assays?
TDP1 cell noCPT: 5.8µM*; HT1080-NT tox: 8.2µM*; IL1B secr inh: 56; DT40 TDP1 CPT: 4.1µM*; HT1080 IDH1KD tx: 7.3µM*

Results for Cc1cc(C)c2c(=O)cc(C(=O)Nc3sc4c(c3C(=O)NCc3ccccc3)CCCC4)oc2c1 ?
TDP1 cell noCPT: -20%; DT40 TDP1 CPT: 1%

How did O=C(CCCCCN1C(=O)c2cccc3cccc(c23)C1=O)NCc1cccnc1 do in these assays?
TDP1 cell noCPT: inconclusive; HT1080-NT tox: 2.9µM*; DT40 TDP1 CPT: 2.9µM*; HT1080 IDH1KD tx: 2.3µM*

What do the screens show for `CCN(CC(=O)NCCCN1CCOCC1)S(=O)(=O)c1ccc(F)cc1`?
TDP1 cell noCPT: 16%; HT1080-NT tox: 4%; IL1B secr inh: 9; DT40 TDP1 CPT: 2%; HT1080 IDH1KD tx: 6%

How did COc1nccnc1NS(=O)(=O)c1ccc(N=Cc2c(C)[nH]n(-c3ccc(C)c(C)c3)c2=O)cc1 do in these assays?
TDP1 cell noCPT: 9.2µM*; HT1080-NT tox: 10µM*; IL1B secr inh: 12; DT40 TDP1 CPT: 8.2µM*; HT1080 IDH1KD tx: 7.9µM*

Results for COCc1cc(C)nc2sc3c(c12)NC(c1ccc(O)cc1)N(c1ccc(C)cc1)C3=O (stereo not drawn) ?
TDP1 cell noCPT: 18µM*; DT40 TDP1 CPT: 18µM*

What do the screens show for `CC(Oc1ccc2c(-c3ccccc3)cc(=O)oc2c1)C(=O)NCCCn1ccnc1` (stereo not drawn)?
TDP1 cell noCPT: 15µM*; HT1080-NT tox: -2%; IL1B secr inh: -23; DT40 TDP1 CPT: 23µM*; HT1080 IDH1KD tx: -8%

How did N#Cc1c(NC(=O)CSc2ncccn2)oc(-c2ccccc2)c1-c1ccccc1 do in these assays?
TDP1 cell noCPT: -13%; HT1080-NT tox: -1%; IL1B secr inh: 5; DT40 TDP1 CPT: -7%; HT1080 IDH1KD tx: -2%

How did Cc1nc(-c2ccccc2)sc1C(=O)Nc1ccc(S(N)(=O)=O)cc1 do in these assays?
TDP1 cell noCPT: 13µM*; HT1080-NT tox: inconclusive; IL1B secr inh: -5; DT40 TDP1 CPT: -25%; HT1080 IDH1KD tx: -1%

Results for Oc1ccc(C[C@H]2CN([C@@H](Cc3ccccc3)CN3CCC[C@@H]3CN3C(=S)NC[C@@H]3Cc3ccccc3)C(=S)N2CC2CCCCC2)cc1 ?
TDP1 cell noCPT: 26µM*; HT1080-NT tox: 23µM*; IL1B secr inh: inconclusive; DT40 TDP1 CPT: inconclusive; HT1080 IDH1KD tx: inconclusive

Results for CC(=O)N(CCc1ccccc1)c1ccc2c(c1)C1CC2CCN1C(=O)OCc1ccccc1 (stereo not drawn) ?
TDP1 cell noCPT: 6.5µM*; HT1080-NT tox: inconclusive; IL1B secr inh: inconclusive; DT40 TDP1 CPT: 8.2µM*; HT1080 IDH1KD tx: inconclusive

Results for CC(C)[C@H](NC(=O)c1c(F)cccc1F)C(=O)OCC(=O)NNC(=O)c1ccccc1 ?
TDP1 cell noCPT: -20%; HT1080-NT tox: -1%; IL1B secr inh: -2; DT40 TDP1 CPT: -22%; HT1080 IDH1KD tx: 0%

Results for Cc1ccc(-c2nnc(-c3cccc(Br)c3)o2)cc1 ?
TDP1 cell noCPT: inconclusive; HT1080-NT tox: 16%; IL1B secr inh: 7; DT40 TDP1 CPT: inconclusive; HT1080 IDH1KD tx: 12%

Results for COc1cc(NC(=O)c2cnn(-c3cccc(F)c3)c2C2CCNCC2)cc(OC)c1OC ?
TDP1 cell noCPT: -1%; DT40 TDP1 CPT: 1%

How did CC(C)Oc1ccc(CN2CCC(n3nccc3NC(=O)C3CC3)CC2)cc1 do in these assays?
TDP1 cell noCPT: 2%; HT1080-NT tox: -11%; IL1B secr inh: 7; DT40 TDP1 CPT: -6%; HT1080 IDH1KD tx: 16%

What do the screens show for `Cc1cccc(N(CC(=O)NCCc2ccccc2)S(=O)(=O)c2ccccc2)c1C`?
TDP1 cell noCPT: 18µM*; DT40 TDP1 CPT: 16µM*

Results for CC(C)CNS(=O)(=O)c1ccc(OCC(=O)NCC2CCCO2)c(Cl)c1 (stereo not drawn) ?
TDP1 cell noCPT: -13%; HT1080-NT tox: -1%; IL1B secr inh: 10; DT40 TDP1 CPT: 0%; HT1080 IDH1KD tx: -3%[9.24 µM]

How did CCOc1ccc(NS(=O)(=O)c2c(C)nc3sc(C)c(C)n3c2=O)cc1 do in these assays?
TDP1 cell noCPT: inconclusive; DT40 TDP1 CPT: 18µM*

Results for Cn1cc(C=O)c2cc(F)ccc21 ?
TDP1 cell noCPT: 0%; HT1080-NT tox: -1%; IL1B secr inh: 16; DT40 TDP1 CPT: -1%; HT1080 IDH1KD tx: 2%

Results for Cc1ccccc1OCCCCn1c(CCNC(=O)C(C)(C)C)nc2ccccc21 ?
TDP1 cell noCPT: 8.2µM*; DT40 TDP1 CPT: 13µM*

Results for O=C(O)C(Cc1c[nH]c2ccccc12)N1C(=O)C2C3c4ccccc4C(c4ccccc43)[C@@H]2C1=O (stereo partly drawn) ?
TDP1 cell noCPT: 5%; HT1080-NT tox: 10%; IL1B secr inh: 9; DT40 TDP1 CPT: -3%; HT1080 IDH1KD tx: 0%

How did Cc1ccc(NN2C(=O)C=C(c3ccc(Cl)cc3)C2=O)cc1 do in these assays?
TDP1 cell noCPT: 4.1µM*; HT1080-NT tox: inconclusive; IL1B secr inh: -103*; DT40 TDP1 CPT: 5.8µM*; HT1080 IDH1KD tx: inconclusive

How did CN(C)CCNCCCNc1c2ccccc2nc2cccc([N+](=O)[O-])c12 do in these assays?
TDP1 cell noCPT: 0.1µM*; HT1080-NT tox: -24%; IL1B secr inh: inconclusive; DT40 TDP1 CPT: 0.052µM*; HT1080 IDH1KD tx: inconclusive

Results for CCOC(=O)C1=CN(CC)S(=O)(=O)NC1c1ccc(C(F)(F)F)cc1 (stereo not drawn) ?
TDP1 cell noCPT: -16%; HT1080-NT tox: -3%; IL1B secr inh: 34; DT40 TDP1 CPT: -19%; HT1080 IDH1KD tx: -4%
